# Source: PubChem
# Rows were chosen to be rich in hits. Some 2.3% of all compounds tested hit in one or more screens of this group.
# Bim-Mcl-1: inhibitors of Bim peptide binding to Mcl-1, primary screen, biochemical, bead-based flow cytometry, multiplex | Bim peptide-Mcl-1 binding | Induced myeloid leukemia cell differentiation protein Mcl-1 (Homo sapiens), Q07820 | inhibition, % at 10 µM | AID 1009, 2008 | hit rate 0.1% among 190,000; in the data active means inhibition above about 40%;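 further: 0% = no compound tracer wells and 100% = peptide blocker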
# Target sequence (Q07820 whole entry, looked up): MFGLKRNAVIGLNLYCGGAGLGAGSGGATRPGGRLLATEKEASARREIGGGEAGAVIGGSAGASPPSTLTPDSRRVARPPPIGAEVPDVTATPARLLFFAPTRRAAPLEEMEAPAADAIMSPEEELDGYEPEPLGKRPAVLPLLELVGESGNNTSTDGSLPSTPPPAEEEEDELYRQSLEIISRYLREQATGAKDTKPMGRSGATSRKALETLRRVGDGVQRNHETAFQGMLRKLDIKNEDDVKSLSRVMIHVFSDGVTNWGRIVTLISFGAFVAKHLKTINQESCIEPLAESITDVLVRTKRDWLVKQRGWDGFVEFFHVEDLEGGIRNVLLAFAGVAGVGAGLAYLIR
# MCL1-BIM inh: inhibitors of MCL1 binding to BIM-BH3, primary screen, biochemical, fluorescence polarization. inhibition, % at 10.9 µM. GST-MCL1 / FITC-Bim-BH3 fluorescence polarization. AID 2057, 2009. hit rate 0.68% among 320,000;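 active means inhibition above the mean inhibition of all tested compounds plus 3 SD, set per campaign, cut at about 40% in these data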;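 further: 0% = DMSO wells and 100% = unlabeled Bim-BH3 peptide control; higher means more loss of mP so more displacement of Bim peptide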
# Bcl-xL primary: inhibitors of human Bcl-xL, primary screen, biochemical, fluorescence polarization, HTS. Bcl-2-like protein 1 (Homo sapiens), Q07817. GST-Bcl-xL / FITC-Bim BH3 peptide fluorescence polarization. inhibition, % at 10.9 µM. hit rate 0.7% among 320,000;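 active means inhibition above the mean of all tested compounds plus 3 SD, cutoff set per campaign, cut at about 30% in these data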;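 further: 0% = DMSO wells and 100% = unlabeled Bim-BH3 peptide competitor; inhibitors lower millipolarization by displacing the labeled peptide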
# Target sequence (Q07817 whole entry, looked up): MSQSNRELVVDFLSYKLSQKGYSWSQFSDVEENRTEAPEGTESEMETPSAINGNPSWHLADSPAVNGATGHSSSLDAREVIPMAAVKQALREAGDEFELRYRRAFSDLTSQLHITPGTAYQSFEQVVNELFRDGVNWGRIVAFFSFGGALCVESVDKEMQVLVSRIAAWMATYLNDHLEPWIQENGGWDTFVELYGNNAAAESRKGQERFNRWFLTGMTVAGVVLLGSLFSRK
# Mcl1-Bid inh: Mcl-1/Bid binding inhibitors, primary screen, biochemical, TR-FRET, 1536-well; TR-FRET Mcl-1/Bid-Dy647 peptide binding; inhibition, % at 21.7 µM; hit rate 0.97% among 220,000; AID 1021, 2008;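 active means compounds that cut the binding signal by more than half at the single screening dose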;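 further: His-tagged Mcl-1 with europium anti-His antibody binding Bid BH3 peptide; 0% = Mcl-1 plus peptide wells and 100% = peptide-only wells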
# GLD-1 TGE inh: GLD-1/TGE RNA complex disruptors, primary screen, biochemical, fluorescence polarization; hit rate 0.44% among 320,000; purified GLD-1 + fluorescein TGE RNA; inhibition, % at 5.96 µM; Female germline-specific tumor suppressor gld-1 (Caenorhabditis elegans), Q17339;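 active means percent inhibition above a per-plate cutoff, the plate mean of test compounds plus 3 SD, cut at about 30% in these data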;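 further: 0% = DMSO wells with GLD-1 and probe and 100% = wells lacking GLD-1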
# Mcl1-Noxa inh: Mcl-1/Noxa binding inhibitors, primary screen, biochemical, TR-FRET, 1536-well; Induced myeloid leukemia cell differentiation protein Mcl-1 (Homo sapiens), Q07820; TR-FRET Mcl-1/Noxa peptide binding, 2 h; inhibition, % at 21.7 µM; hit rate 1.5% among 220,000;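 active means compounds that cut the protein-peptide binding signal by more than 50% relative to plate controls in a single-dose test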;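 further: His-tagged Mcl-1 with rhodamine Noxa BH3 peptide and terbium anti-His antibody; 0% = Mcl-1 plus Noxa peptide wells and 100% = peptide-only wells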
# * = called active by the depositor; . = no result given.
SMILES,Bim-Mcl-1,MCL1-BIM inh,Bcl-xL primary,Mcl1-Bid inh,GLD-1 TGE inh,Mcl1-Noxa inh
Cc1nc(-c2ccccc2)sc1C(=O)CSc1ccc(Br)cc1,-2,1,-1,-2,-4,-15
CN1C2C=C3C(C#N)=C(N)C(C#N)(C#N)[C@@H](c4ccsc4)[C@@H]3C1CC2 (stereo partly drawn),53*,30,22,-17,12,10
Cc1cccc(NC(=O)CSc2nc(COc3ccccc3)nc3ccccc23)c1C,-3,6,4,33,-1,-4
CC(C)n1c(SCC(=O)Nc2ccc3c(c2)OCO3)nc2c1c(=O)n(C)c(=O)n2C,1,3,6,72*,5,0
CC(=O)C[C@H](O)CC(=O)[C@H]1OC(=O)CCCCCCCc2ccccc21,.,4,5,.,4,.
CCC(=O)N1CCCc2cc(S(=O)(=O)N3CCN(c4ccccc4F)CC3)ccc21,1,1,-3,6,-4,65*
O=C(COC(=O)c1c2c(nc3ccccc13)/C(=C/c1ccco1)CC2)NC1CCCC1,5,.,.,-5,.,98*
CC1CC(C)CN(c2ncnc3c2cnn3Cc2ccc(Cl)cc2)C1 (stereo not drawn),-4,8,3,13,1,64*
Cc1ccc(-c2nc(CNC(=O)c3cc(C)on3)cs2)cc1,.,-2,7,.,0,.
Cc1cc(C)c2c(NC(=S)NC(=O)c3ccccc3)n[nH]c2n1,-1,5,5,-20,-1,11
COC(=O)c1ccc(-c2ccc(C(c3c(C)[nH][nH]c3=O)c3c(C)[nH][nH]c3=O)o2)cc1,6,4,3,-74,-6,68*
Cc1ccc(C)c(S(=O)(=O)N2CCN(CC(=O)N3CCc4ccccc4C3)CC2)c1,0,2,6,62*,11,7
CCCCC1=CC2=CC(=O)C(C)(OC(=O)CC)C(=O)C2=CN1CCN1CCOCC1 (stereo not drawn),.,37,31*,-113,21,-4
Cc1cc(C(=O)Nc2ccccc2Cl)n(-c2ccccc2)n1,.,0,1,.,10,.
O=C(COC(=O)c1ccc([N+](=O)[O-])s1)Nc1ccc(Cl)cn1,-5,16,17,12,1,16
O=C1CC(=O)N(CCc2ccccc2)C(=O)N1CCc1ccccc1,0,-70,-63,9,-47,13
CCN(CC(=O)Nc1ccc(OC)cc1)C(=O)c1ccc(N2CCCC2=O)cc1,.,2,-2,.,7,.
Cc1ccc(-n2cccc2/C=C2/C(=N)N3C(=NC2=O)SN=C3S(C)(=O)=O)cc1Cl,12,14,-4,97*,-17,116*
O=C(COC(=O)c1cc(-c2ccco2)nc2ccccc12)NCc1ccc2c(c1)OCO2,1,16,11,22,10,76*
CCCCSc1cc(C)nc(N)n1,.,10,7,79*,-7,37
Cc1cc(C)cc(C(=O)NCC(=O)OCC(=O)N2c3ccccc3NC(=O)C2(C)C)c1,16,27,7,-24,-2,54*
Cc1ccc(Cl)cc1Nc1nc(-c2sc(NC(=O)c3cccc(Cl)c3)nc2C)cs1,-3,-11,-3,61*,1,40
O=C(NC(=S)Nc1ccccn1)c1cccc([N+](=O)[O-])c1,.,7,12,4,0,8
O=C(NCCN1CCN(C(=O)c2cccc(OC(F)F)c2)CC1)c1cccc(OC(F)F)c1,.,.,.,.,3,.
Cc1cccc(C)c1OCCSc1nc2ccccc2n1CC(=O)O,.,8,5,.,3,.
SMILES,Bim-Mcl-1,MCL1-BIM inh,Bcl-xL primary,Mcl1-Bid inh,GLD-1 TGE inh,Mcl1-Noxa inh
C#CCOCCOCCOCCNc1nc(N2CCN(C(=O)[C@H](Cc3cc4ccccc4[nH]3)n3cc([C@@H](N)C(C)CC)nn3)CC2)nc(N2CCN(C(=O)[C@H](Cc3cc4ccccc4[nH]3)n3cc([C@@H](N)Cc4ccc(O)cc4)nn3)CC2)n1 (stereo partly drawn),0,-1,-16,85*,-11,61*
CNc1cnn(-c2ccccc2)c(=O)c1Cl,-2,7,8,-12,2,10
COc1ccc(C2Nc3ccccc3C(=O)N2NC(C)=O)cc1OC (stereo not drawn),0,-4,1,-6,-9,9
CC(C)NC(=O)N(C)C[C@H]1Oc2ccc(NS(=O)(=O)c3ccccc3)cc2C(=O)N([C@H](C)CO)C[C@H]1C,.,.,.,.,6,.
COc1ccc(C(=O)NCc2nnc(SCC(=O)N3CCCCC3)o2)cc1OC,0,-3,-4,83*,-4,5
COC(=O)/C(=N/Nc1ccc(C)cc1)N1CCCc2ccccc21,-3,4,2,-95,3,-2
CC(C)CN(C(=O)c1ccc(-n2cncn2)c([N+](=O)[O-])c1)C1CCS(=O)(=O)C1 (stereo not drawn),.,-23,-13,.,4,.
CCN1CCN(c2nc(-c3ccncc3)nc3ccccc23)CC1,5,6,7,-15,1,51*
CCOc1ncccc1C(=O)OCC(=O)N(CC(C)C)C1CCS(=O)(=O)C1 (stereo not drawn),0,1,91*,-21,0,-16
CC1(C)Cc2c(sc3ncn4c(=S)[nH]nc4c23)CO1,0,2,14,-57,2,67*
CCN(c1ccc(F)cc1)S(=O)(=O)c1ccc2[nH]cc(C(=O)NCCCN3CCOCC3)c(=O)c2c1,0,1,6,32,4,31
CC(C)Nc1nnc(SCC(=O)Nc2ccc3c(c2)C(=O)c2ccccc2C3=O)s1,3,14,24,-17,10,78*
COc1ccc(OC)c(NC(=O)CN2C(=O)NC(C)(c3ccc4c(c3)OCCO4)C2=O)c1 (stereo not drawn),.,2,2,.,7,.
COc1ccc2[nH]c3c(=O)n(Cc4ccc(C(=O)NCC5CCCO5)cc4)c(=S)[nH]c3c2c1 (stereo not drawn),-1,-21,-23,-31,1,62*
O=C(Cc1cccs1)NCc1ccc(Cl)cc1Cl,.,17,4,.,0,.
Cc1cc(C)c(OCC(=O)NCC(C)(C)N2CCOCC2)c(C)c1,.,-1,3,.,-4,.
O=C(O)c1cc(N/N=C/c2ccc(N3CCOCC3)s2)ccc1Cl,-2,30,19,-100,-12,86*
CCOc1cc(C(=O)OCC(=O)N(C)c2ccccc2)cc(OCC)c1OCC,.,6,1,.,1,.
C=C(C)C(=O)Nc1cccc(C2=NOC3(C2)C[C@@H](C(N)=O)N(C(=O)c2ccc(OC)cc2)C3)c1 (stereo partly drawn),.,11,5,-130,-3,69*
COc1ccc(CN(C)C(=O)c2cccc(Oc3ccccc3)c2)c(OC)c1OC,.,10,1,.,2,.
CNC(=O)Nc1ccc2nc(C)oc2c1,.,9,6,-19,2,4
